# Source: PubChem BioAssay (EPA / NIEHS)
# Several values for one entry are separate records, joined by “and”; a condition that tells them apart may be missing. Identical values can stand only once. Inconclusive results are not listed. More than one record can exist for a structure, and the calls need not agree. Activity calls are given as the source filed them. How the source made its calls, unless noted: active means hit-call score of the fitted dose curve at least 0.9, where 1 is the maximum; inconclusive means response in the unintended direction; inactive means score below 0.9.
# How the values were obtained:
# [1] = target: Glucocorticoid receptor (Homo sapiens) (UniProt P04150); assay: ATG_GR_TRANS: Attagene TRANS-FACTORIAL HepG2 Assay for human Glucocorticoid Receptor (GR) (AID 2282978); conditions: HepG2 Attagene TRANS GR reporter, mRNA transcription;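 further: activators score as hits since higher reporter transcript over DMSO is fitted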
# How it was run: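 Multiplexed TRANS reporter system, HepG2; 24 h exposure; RNA → oligo(dT) RT → reporter-specific PCR → 6-FAM primer extension → HpaI cut → CE fluorescence. Gain-of-signal vs DMSO.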
# [2] = target: rat Thyrotropin Releasing Hormone Receptor (TRH), Trhr (gene 25570) (UniProt Q01717); assay: NVS_GPCR_rTRH: NovaScreen (NVS) G Protein-Coupled Receptor Assay for rat Thyrotropin Releasing Hormone Receptor (TRH) (AID 2283329);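 further: hit means lower bound tracer signal versus DMSO baseline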
# How it was run: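 Cell-free radioligand binding on rat forebrain membranes; bound tracer measured by filter-based scintillation counting 4 hours after dosing. Loss of signal versus DMSO baseline indicates displacement; primary screen at 25 uM in duplicate, actives then run in concentration series.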
# [3] = target: Bile acid receptor (Homo sapiens) (UniProt Q96RI1); assay: OT_FXR_FXRSRC1_1440: Odyssey Thera (OT) 24-hour HEK293T Protein-Complementation Assay for Farnesoid X receptor/SRC-1 Co-activator (AID 2283384)
# How it was run: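 Fluorescence readout, 24 h post-dose, HEK293T; FXR and SRC-1 fused to complementary reporter fragments, association reconstitutes signal. Positive-direction fit vs DMSO baseline.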
# [4] = target: human Retinoic Acid Receptor beta (RARb), RARB (gene 5915) (UniProt P10826); assay: ATG_RARb_TRANS: Attagene TRANS-FACTORIAL HepG2 Assay for human Retinoic Acid Receptor beta (AID 2283004)
# How it was run: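 Fluorescent capillary-electrophoresis detection of GAL4-UAS reporter mRNA defines the endpoint, with induction over DMSO-treated wells scored as activity. Transiently transfected human hepatoma HepG2 cells expressing exogenous NR–Gal4 proteins are exposed to test chemicals for 24 h.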
# [5] = target: human Retinoic Acid Receptor gamma (RARg), RARG (gene 5916) (UniProt P13631); assay: ATG_RARg_TRANS: Attagene TRANS-FACTORIAL HepG2 Assay for human Retinoic Acid Receptor gamma (RARg) (AID 2283009)
# How it was run: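 Readout: reporter transcript levels via RT-PCR, 6-FAM primer-extension labelling, HpaI digestion and capillary electrophoresis. Cells: HepG2 carrying transfected RARg-GAL4 chimera plus UAS reporter set. Dosing 24 h; DMSO negative control.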
# [6] = system: Thyroperoxidase (TPO), gene 54314; assay: CCTE_Simmons_AUR_rTPO: CCTE's Amplex UltraRed Assay for Thyroperoxidase (TPO) Inhibition, Simmons Lab (AID 2283662);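 further: potency for loss of signal meaning inhibition of peroxidase activity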
# How it was run: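 Rat thyroid microsomal TPO + 25 uM AUR in 200 mM K phosphate; cpd 5 nM–87.5 uM [final], 8 conc, 0.5% DMSO; 300 uM H2O2 starts rxn; 37C dark 30 min; endpoint FI 544/590 nm; n=3.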
# [7] = CCTE_Simmons_CellTiterGLO_HEK293T: Viability Assessment in CCTE's Assays for Thyroperoxidase (TPO) Inhibition, Simmons Lab (AID 2283665);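 on AC50: cells exposed to compound for 24 h before readout; actives reduce ATP signal below DMSO vehicle meaning cytotoxicity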
# How it was run: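 Luminescent ATP readout (CellTiter-Glo, 20 min at room temperature) after 24 hr exposure of HEK293T cells to 5 nM–87.5 uM final compound; signal loss relative to DMSO vehicle indicated cytotoxicity; dichlone titrated as positive control.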
# [8] = target: Luciferin 4-monooxygenase (Photinus pyralis) (UniProt P08659); assay: CCTE_Simmons_QuantiLum_inhib_2: CCTE's Firefly Luciferase Inhibition Assay, Simmons Lab (AID 2283767);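 on AC50: potency for inhibitors that lower luciferase luminescence relative to DMSO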
# How it was run: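 Cell-free QuantiLum luciferase, 5 ng/well; compounds 5 nM–87.5 uM final, 8 conc, 0.5% DMSO; 30 min, 37C, dark. Detection reagent (150 uM D-luciferin, 147 uM dATP, CoA, DTT, pH 7.8 final) injected per well, kinetic luminescence. Triplicate biological replicates.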
# [9] = target: Estrogen receptor (Homo sapiens) (UniProt P03372); assay: ATG_ERa_TRANS: Attagene TRANS-FACTORIAL HepG2 Assay for human Estrogen Receptor alpha (ERa) (AID 2282970); conditions: HepG2 Attagene TRANS ERa GAL4 reporter, mRNA
# How it was run: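 Signal derives from fluorescence of labelled reporter PCR fragments separated by capillary electrophoresis. HepG2 cells transiently carrying multiple GAL4-UAS reporter units were treated 24 hours, and induction above DMSO baseline was fitted as activity.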
# [10] = read-out: Vascular cell adhesion molecule 1 (VCAM1), VCAM1 (gene 7412); assay: BSK_MyoF_VCAM1: BioMAP Diversity Plus: MyoF Assay for Vascular cell adhesion molecule 1 (VCAM1) Biomarker Activity (AID 2284231; active means hit-call score of the fitted dose curve at least 0.9, where 1 is the maximum; inactive means score below 0.9); conditions: primary human lung fibroblasts
# How it was run: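 VCAM-1 levels, lung fibroblasts, ELISA, 24 h exposure, increase scored relative to DMSO.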
# [11] = read-out: Actin alpha 1 (ACTA1), ACTA1 (gene 58); assay: BSK_MyoF_ACTA1: BioMAP Diversity Plus: MyoF Assay for Actin alpha 1 (ACTA1) Biomarker Activity (AID 2284244; active means hit-call score of the fitted dose curve at least 0.9, where 1 is the maximum; inactive means score below 0.9); conditions: primary human lung fibroblasts
# How it was run: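 ELISA read-out of a-SMA in primary human lung fibroblast cultures, 24 h post-dosing. Activity scored in the positive direction versus DMSO baseline.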
# [12] = read-out: Plasminogen activator inhibitor-1 (PAI1), SERPINE1 (gene 5054); assay: BSK_MyoF_PAI1: BioMAP Diversity Plus: MyoF Assay for Plasminogen activator inhibitor-1 (PAI1) Biomarker Activity (AID 2284256; active means hit-call score of the fitted dose curve at least 0.9, where 1 is the maximum; inactive means score below 0.9;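 further: PAI-1 protein level measured by ELISA in fibroblast cultures; PAI-1 read 24 h after compound addition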); conditions: primary human lung fibroblasts
# How it was run: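 In this multiplexed primary-cell system, fibroblasts from human lung received compound for 24 h before ELISA detection of PAI-1; overt toxicity was checked by SRB (0.1%, TCA-fixed, 560 nm) in parallel wells.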
# [13] = read-out: Interleukin-8 (IL8), CXCL8 (gene 3576); assay: BSK_MyoF_IL8: BioMAP Diversity Plus: MyoF Assay for Interleukin-8 (IL8) Biomarker Activity (AID 2284261; active means hit-call score of the fitted dose curve at least 0.9, where 1 is the maximum; inactive means score below 0.9); conditions: primary human lung fibroblasts
# How it was run: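 DMSO-normalised, upward-fitted IL-8 ELISA signal; human lung fibroblasts, 24 h chemical treatment.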
# [14] = BSK_MyoF_SRB: Viability Assessment in the BioMAP Diversity Plus: MyoF Assay (AID 2284267; active means hit-call score of the fitted dose curve at least 0.9, where 1 is the maximum; inactive means score below 0.9;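 further: total protein by SRB absorbance in parallel cultures as cytotoxicity measure; cells assessed 24 h after compound addition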); conditions: primary human lung fibroblasts
# How it was run: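 Lung fibroblast cultures, 24 h post-dose; fix 10% TCA, stain 0.1% SRB, read 560 nm. Signal = total protein as cytotoxicity measure; fitted relative to DMSO negative control.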
# [15] = target: Retinoic acid receptor alpha (Homo sapiens) (UniProt P10276); assay: ATG_RARa_TRANS: Attagene TRANS-FACTORIAL HepG2 Assay for human Retinoic Acid Receptor alpha (RARa) (AID 2283005)
# How it was run: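 Reporter transcripts, measured by RT-PCR with fluorescent labeling and capillary electrophoresis after 24 h dosing, reflect activity of an exogenous human RARa–GAL4 fusion in transiently transfected HepG2. Fitted for increase relative to DMSO.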
# [16] = target: human Peripheral-type Benzodiazepine Receptor (PBR), TSPO (gene 706) (UniProt P30536); assay: NVS_MP_hPBR: NovaScreen (NVS) Membrane Protein Assay for human Peripheral-type Benzodiazepine Receptor (PBR) (AID 2283331);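 further: hits reduce radioligand binding relative to DMSO baseline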
# How it was run: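 Cell-free binding to human colonic membrane preparations measured by filter-based scintillation counting after 1 h. Compounds first run at 25 uM in duplicate, then concentration series for actives; signal loss against DMSO baseline.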
# [17] = target: Nuclear receptor subfamily 1 group I member 2 (Homo sapiens) (UniProt O75469); assay: NVS_NR_hPXR: NovaScreen (NVS) Nuclear Receptor Binding Assay for human Pregnane X Receptor (PXR) (AID 2283365);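 further: a drop in FRET signal versus DMSO baseline means the compound binds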
# How it was run: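 Read-out: TR-FRET, human PXR, 2 h post-dosing, cell-free. Loss of signal vs DMSO taken as binding activity; 25 uM primary, concentration series secondary.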
# [18] = CEETOX_H295R_MTT_cell_viability: Viability Assessment in the CeeTox HT-H295R MTT Assay (AID 2283718; active means hit-call score of the fitted dose curve at least 0.9, where 1 is the maximum; inactive means score below 0.9)
# How it was run: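 MTT reduction (0.5 mg/ml, 4 h at 37 C; absorbance at 570 and 650 nm) gave viability as background-corrected percent change versus controls. H295R cells had 48 h forskolin (10 uM) prestimulation, then 48 h chemical exposure at 0.1% DMSO.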
# [19] = CCTE_Deisenroth_AIME_384WELL_CTox_Inactive: Cytotoxicity Assessment (CTOX) in CCTE's 384-well Estrogen Receptor Transactivation Assay without AIME metabolic competence (metabolism negative), Deisenroth Lab (AID 2284039);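 further: cell viability via live-cell protease substrate cleaved to fluorescent probe; cells exposed 24 h to medium preincubated 2 h with alginate-water beads without S9; loss of fluorescence signal means loss of viability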
# How it was run: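 VM7Luc4E2 human breast cells received conditioned medium from a 2 h incubation of chemical with alginate-water microspheres (no S9), then were exposed 24 h. Viability was read as protease-substrate cleavage to a fluorescent probe; loss of signal was fitted bidirectionally over 0.002–200 uM.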
# [20] = target: Androgen receptor (Homo sapiens) (UniProt P10275); assay: ATG_AR_TRANS: Attagene TRANS-FACTORIAL HepG2 Assay for human Androgen Receptor (AR) (AID 2282973); conditions: HepG2 Attagene TRANS-FACTORIAL AR reporter transcription
# How it was run: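 Chimeric nuclear receptor–Gal4 activity was assessed in human HepG2 hepatocytes after 24 h chemical dosing. Induced reporter mRNA was detected via labelled RT-PCR fragments on capillary electrophoresis, and gain of signal was analysed against DMSO.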
# human Retinoic Acid Receptor gamma (RARg), RARG (gene 5916), sequence (P13631 whole entry, looked up, the tested form may be a part): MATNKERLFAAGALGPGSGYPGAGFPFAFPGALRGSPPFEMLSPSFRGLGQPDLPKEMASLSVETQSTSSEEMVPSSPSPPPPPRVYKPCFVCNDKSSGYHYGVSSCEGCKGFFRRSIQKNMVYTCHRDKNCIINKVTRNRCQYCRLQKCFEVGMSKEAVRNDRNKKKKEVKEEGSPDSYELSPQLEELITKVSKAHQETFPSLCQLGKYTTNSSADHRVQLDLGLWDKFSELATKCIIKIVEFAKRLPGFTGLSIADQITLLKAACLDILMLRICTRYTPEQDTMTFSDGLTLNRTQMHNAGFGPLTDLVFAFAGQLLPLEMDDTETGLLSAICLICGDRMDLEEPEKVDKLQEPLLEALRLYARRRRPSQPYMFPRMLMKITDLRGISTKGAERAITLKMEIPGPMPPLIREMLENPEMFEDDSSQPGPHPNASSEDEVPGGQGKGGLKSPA
# rat Thyrotropin Releasing Hormone Receptor (TRH), Trhr (gene 25570), sequence (Q01717 whole entry, looked up): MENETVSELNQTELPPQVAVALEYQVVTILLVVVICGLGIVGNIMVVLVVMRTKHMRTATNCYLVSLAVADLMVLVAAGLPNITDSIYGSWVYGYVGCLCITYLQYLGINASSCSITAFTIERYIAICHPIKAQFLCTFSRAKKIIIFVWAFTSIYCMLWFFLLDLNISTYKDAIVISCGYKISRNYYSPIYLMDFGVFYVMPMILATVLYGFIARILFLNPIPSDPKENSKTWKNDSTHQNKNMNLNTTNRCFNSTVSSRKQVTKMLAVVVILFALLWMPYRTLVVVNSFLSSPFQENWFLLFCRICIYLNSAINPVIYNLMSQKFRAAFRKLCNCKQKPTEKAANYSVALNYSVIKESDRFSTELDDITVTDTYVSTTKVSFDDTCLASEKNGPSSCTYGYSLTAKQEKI
# human Peripheral-type Benzodiazepine Receptor (PBR), TSPO (gene 706), sequence (P30536 whole entry, looked up): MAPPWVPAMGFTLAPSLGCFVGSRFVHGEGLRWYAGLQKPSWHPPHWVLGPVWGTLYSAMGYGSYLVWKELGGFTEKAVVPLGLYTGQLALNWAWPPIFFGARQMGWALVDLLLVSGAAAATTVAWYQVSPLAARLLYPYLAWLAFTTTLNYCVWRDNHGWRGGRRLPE
# Bile acid receptor (Homo sapiens), sequence (Q96RI1 whole entry, looked up, the tested form may be a part): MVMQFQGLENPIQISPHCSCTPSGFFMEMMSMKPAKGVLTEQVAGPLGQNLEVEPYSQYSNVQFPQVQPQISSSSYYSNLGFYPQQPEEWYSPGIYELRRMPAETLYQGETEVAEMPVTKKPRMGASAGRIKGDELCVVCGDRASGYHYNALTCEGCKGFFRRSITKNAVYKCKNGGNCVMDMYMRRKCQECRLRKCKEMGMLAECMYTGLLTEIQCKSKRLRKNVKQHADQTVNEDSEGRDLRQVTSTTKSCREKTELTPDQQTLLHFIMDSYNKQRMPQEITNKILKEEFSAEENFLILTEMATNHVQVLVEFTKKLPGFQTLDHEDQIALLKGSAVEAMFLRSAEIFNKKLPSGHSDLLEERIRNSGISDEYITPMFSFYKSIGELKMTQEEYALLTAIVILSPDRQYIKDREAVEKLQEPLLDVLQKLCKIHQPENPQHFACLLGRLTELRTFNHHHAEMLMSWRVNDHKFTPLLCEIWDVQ
# Glucocorticoid receptor (Homo sapiens), sequence (P04150 whole entry, looked up): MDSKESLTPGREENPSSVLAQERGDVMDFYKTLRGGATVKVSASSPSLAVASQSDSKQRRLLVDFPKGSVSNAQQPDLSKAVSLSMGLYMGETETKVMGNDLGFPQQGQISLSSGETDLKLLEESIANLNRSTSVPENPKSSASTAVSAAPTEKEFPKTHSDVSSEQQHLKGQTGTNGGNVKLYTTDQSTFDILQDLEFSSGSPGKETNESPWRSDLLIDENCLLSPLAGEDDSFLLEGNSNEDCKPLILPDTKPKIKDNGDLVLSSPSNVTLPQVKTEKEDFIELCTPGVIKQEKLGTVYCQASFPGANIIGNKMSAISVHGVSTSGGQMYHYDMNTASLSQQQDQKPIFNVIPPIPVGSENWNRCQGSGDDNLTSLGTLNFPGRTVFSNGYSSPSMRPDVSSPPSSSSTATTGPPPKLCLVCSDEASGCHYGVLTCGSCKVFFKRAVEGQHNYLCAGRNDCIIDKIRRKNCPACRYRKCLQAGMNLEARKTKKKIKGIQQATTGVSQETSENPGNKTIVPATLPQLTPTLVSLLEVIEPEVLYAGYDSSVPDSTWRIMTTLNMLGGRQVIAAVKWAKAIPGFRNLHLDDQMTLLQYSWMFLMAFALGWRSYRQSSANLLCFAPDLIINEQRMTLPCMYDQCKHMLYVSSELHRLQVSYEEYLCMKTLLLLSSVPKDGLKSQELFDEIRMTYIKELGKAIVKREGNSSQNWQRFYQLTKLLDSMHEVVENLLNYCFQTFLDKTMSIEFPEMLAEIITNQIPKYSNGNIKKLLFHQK
# Retinoic acid receptor alpha (Homo sapiens), sequence (P10276 whole entry, looked up, the tested form may be a part): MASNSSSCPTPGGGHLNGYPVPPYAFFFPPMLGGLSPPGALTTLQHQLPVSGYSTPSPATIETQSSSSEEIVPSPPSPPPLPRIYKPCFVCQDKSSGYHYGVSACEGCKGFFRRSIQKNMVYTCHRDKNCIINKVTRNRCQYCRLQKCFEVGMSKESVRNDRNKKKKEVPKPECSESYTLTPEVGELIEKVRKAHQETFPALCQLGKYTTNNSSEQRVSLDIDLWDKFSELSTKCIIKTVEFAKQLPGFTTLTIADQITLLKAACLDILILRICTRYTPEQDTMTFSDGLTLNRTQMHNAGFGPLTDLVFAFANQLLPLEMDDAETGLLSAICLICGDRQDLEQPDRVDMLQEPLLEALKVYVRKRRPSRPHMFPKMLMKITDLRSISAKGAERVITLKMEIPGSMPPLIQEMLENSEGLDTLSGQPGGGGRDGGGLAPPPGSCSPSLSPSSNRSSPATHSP
# Nuclear receptor subfamily 1 group I member 2 (Homo sapiens), sequence (O75469 whole entry, looked up): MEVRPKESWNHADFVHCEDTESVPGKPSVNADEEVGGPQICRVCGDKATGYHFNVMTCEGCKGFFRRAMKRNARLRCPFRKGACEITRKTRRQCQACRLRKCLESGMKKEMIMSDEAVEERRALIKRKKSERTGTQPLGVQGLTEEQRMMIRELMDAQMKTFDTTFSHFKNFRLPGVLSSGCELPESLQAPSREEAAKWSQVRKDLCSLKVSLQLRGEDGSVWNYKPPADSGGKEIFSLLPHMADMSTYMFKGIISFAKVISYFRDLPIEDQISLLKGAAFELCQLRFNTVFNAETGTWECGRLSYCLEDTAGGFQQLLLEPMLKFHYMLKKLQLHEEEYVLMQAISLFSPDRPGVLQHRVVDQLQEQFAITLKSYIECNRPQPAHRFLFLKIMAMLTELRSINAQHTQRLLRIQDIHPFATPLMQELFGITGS
# Luciferin 4-monooxygenase (Photinus pyralis), sequence (P08659 whole entry, looked up): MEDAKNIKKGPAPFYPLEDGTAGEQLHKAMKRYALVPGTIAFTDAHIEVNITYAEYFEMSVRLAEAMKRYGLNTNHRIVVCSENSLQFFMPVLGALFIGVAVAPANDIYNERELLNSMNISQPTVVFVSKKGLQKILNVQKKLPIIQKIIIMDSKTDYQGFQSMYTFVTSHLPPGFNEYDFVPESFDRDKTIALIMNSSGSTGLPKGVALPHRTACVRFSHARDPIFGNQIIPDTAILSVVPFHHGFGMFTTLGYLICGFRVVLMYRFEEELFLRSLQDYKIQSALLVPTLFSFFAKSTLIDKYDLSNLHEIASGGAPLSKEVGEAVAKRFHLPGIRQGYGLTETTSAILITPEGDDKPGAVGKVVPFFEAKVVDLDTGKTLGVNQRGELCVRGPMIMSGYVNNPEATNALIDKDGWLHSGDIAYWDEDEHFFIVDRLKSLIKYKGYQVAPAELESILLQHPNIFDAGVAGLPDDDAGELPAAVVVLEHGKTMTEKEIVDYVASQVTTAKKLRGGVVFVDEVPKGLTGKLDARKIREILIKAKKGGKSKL
# Estrogen receptor (Homo sapiens), sequence (P03372 whole entry, looked up, the tested form may be a part): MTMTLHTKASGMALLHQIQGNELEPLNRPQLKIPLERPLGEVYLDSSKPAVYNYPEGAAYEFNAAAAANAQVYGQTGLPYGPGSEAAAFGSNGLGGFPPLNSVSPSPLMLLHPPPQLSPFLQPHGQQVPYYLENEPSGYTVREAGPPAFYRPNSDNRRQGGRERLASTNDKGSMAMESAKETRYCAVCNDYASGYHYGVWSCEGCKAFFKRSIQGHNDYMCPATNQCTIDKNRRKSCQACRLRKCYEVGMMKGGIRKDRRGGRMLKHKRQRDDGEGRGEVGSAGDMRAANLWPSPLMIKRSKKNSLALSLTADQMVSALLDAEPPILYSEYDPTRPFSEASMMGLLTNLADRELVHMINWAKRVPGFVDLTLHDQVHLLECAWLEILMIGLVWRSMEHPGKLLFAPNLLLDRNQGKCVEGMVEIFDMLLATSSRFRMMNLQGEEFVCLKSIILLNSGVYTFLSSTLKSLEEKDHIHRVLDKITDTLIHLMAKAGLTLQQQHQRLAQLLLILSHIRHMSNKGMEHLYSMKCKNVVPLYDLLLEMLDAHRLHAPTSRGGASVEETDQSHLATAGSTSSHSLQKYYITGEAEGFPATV
# human Retinoic Acid Receptor beta (RARb), RARB (gene 5915), sequence (P10826 whole entry, looked up, the tested form may be a part): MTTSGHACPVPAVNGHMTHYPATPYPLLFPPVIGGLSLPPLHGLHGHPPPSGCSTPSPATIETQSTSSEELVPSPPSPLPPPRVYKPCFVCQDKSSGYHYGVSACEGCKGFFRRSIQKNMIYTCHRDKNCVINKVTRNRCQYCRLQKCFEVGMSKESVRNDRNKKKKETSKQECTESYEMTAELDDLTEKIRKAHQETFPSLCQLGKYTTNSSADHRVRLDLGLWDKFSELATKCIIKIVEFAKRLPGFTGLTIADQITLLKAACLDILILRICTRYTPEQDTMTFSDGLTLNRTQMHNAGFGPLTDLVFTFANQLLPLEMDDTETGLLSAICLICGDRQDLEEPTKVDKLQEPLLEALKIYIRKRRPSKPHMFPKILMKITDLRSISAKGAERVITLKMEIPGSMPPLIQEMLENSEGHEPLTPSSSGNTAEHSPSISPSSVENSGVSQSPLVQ
structure (smiles),measurement,setting,value
CNC(=N[N+](=O)[O-])NCC1CCOC1 (centres undefined),outcome,[1],inactive
same,outcome,[2],inactive
same,outcome,[3],inactive
CC1CCCC1.[C-]#[O+].[C-]#[O+].[C-]#[O+].[Mn],outcome,[4],inactive
same,outcome,[5],inactive
same,outcome,[2],inactive
same,AC50,[6],26.4 µM (active)
same,outcome,[7],inactive
same,outcome,[8],inactive
O=c1c2ccccc2c(=O)c2c1cc(Cl)c1[nH]c3c([nH]c12)c(Cl)cc1c(=O)c2ccccc2c(=O)c13,outcome,[9],inactive
same,outcome,[10],inactive
same,outcome,[11],inactive
same,outcome,[12],inactive
same,outcome,[13],inactive
same,outcome,[14],inactive
O=C(CCl)c1ccccc1,outcome,[4],inactive
same,outcome,[15],inactive
same,outcome,[5],inactive
same,AC50,[6],43.8 µM (active)
same,AC50,[7],43.8 µM (active)
same,outcome,[8],inactive
C[N+](=O)[O-],outcome,[1],inactive
O=S(=O)(c1ccccc1)c1ccccc1,outcome,[15],inactive
same,outcome,[5],inactive
same,AC50,[16],10.1 µM (active)
same,outcome,[10],inactive
same,outcome,[11],inactive
same,outcome,[12],inactive
same,outcome,[13],inactive
same,outcome,[14],inactive
CCC(=O)c1ccc(Cl)cc1,outcome,[17],inactive
CN(C)C(=O)C(c1ccccc1)c1ccccc1,outcome,[2],inactive
same,outcome,[17],inactive
CC(C)C#N,outcome,[1],inactive
same,outcome,[15],inactive
same,outcome,[5],inactive
Nc1ccc(Cl)c(Cl)c1,AC50,[6],1.16 µM (active)
same,AC50,[7],2.18 µM (active)
same,outcome,[18],inactive
same,outcome,[8],inactive
same,outcome,[19],inactive
N#CCNCC#N,outcome,[9],inactive
S=c1[nH]c2ccccc2[nH]1,AC50,[6],0.0688 µM (active)
same,outcome,[7],inactive
same,AC50,[8],2.02 µM (active)
Cc1ccc(OP(=O)(Oc2ccc(C)cc2)Oc2ccc(C)cc2)cc1 (tested in a mixture with another compound),outcome,[1],inactive
same,outcome,[2],inactive
same,AC50,[16],1.12 µM (active) and 1.76 µM (active)
same,outcome,[18],inactive
same,outcome,[10],inactive
same,AC50,[11],26.4 µM (active)
same,outcome,[12],inactive
same,AC50,[13],10.2 µM (active)
same,outcome,[14],inactive
[CH3][Sn]([CH3])([Cl])[Cl],outcome,[17],inactive
N#CCCCCC#N,outcome,[3],inactive
same,outcome,[19],inactive
CC(C)CCCCCCCOC(=O)c1ccccc1C(=O)OCCCCCCCC(C)C,outcome,[1],inactive
same,outcome,[10],inactive
same,outcome,[11],inactive
same,outcome,[12],inactive
same,outcome,[13],inactive
same,outcome,[14],inactive
O=C(NCNC(=O)NC1C(=O)NC(=O)N1CO)NC1C(=O)NC(=O)N1CO (centres undefined),outcome,[15],inactive
same,outcome,[5],inactive
same,outcome,[3],inactive
CC1(C)[C@H](C(=O)O[C@H](C#N)c2cccc(Oc3ccccc3)c2)[C@@H]1C=C(Br)Br,outcome,[20],inactive
same,AC50,[16],10.1 µM (active)
same,outcome,[16],inactive
same,outcome,[10],inactive
same,outcome,[11],inactive
same,outcome,[12],inactive
same,outcome,[13],inactive
same,outcome,[14],inactive
